Source: PubChem BioAssay (NCI)
Compounds without any hit were thinned out: in the full panel of roughly 79,000, 15% have a hit. Calls of active or inactive are those of the source. No stated cut-off is given here; in the data, active means growth inhibition above about 70%; inactive means the rest.

What was measured:
[1] = NCI Yeast Anticancer Drug Screen. Data for the rad52 strain (AID 147);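 further: 0% = growth of vehicle-treated control cultures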; conditions: S. cerevisiae rad52 mutant growth inhibition, active compounds read high
Method in brief: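 Screen used a yeast mutant impaired in DNA repair. After compound exposure, growth was measured. Values reflect inhibition compared with vehicle-treated cells.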

[2] = NCI Yeast Anticancer Drug Screen. Data for the wt1 strain (AID 149);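 further: 0% = growth of vehicle-treated wt1 cultures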; conditions: S. cerevisiae wt1 strain (SPY 50644) growth inhibition, active compounds read high
Method in brief: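 Compounds are added to wt1 yeast cultures. Growth is then measured. Inhibition is expressed relative to vehicle-treated controls.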

[3] = NCI Yeast Anticancer Drug Screen. Data for the rad50EPP+ strain (AID 151);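 further: 0% = growth of vehicle-treated control cultures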; conditions: S. cerevisiae rad50 mutant strain, active compounds read high
Method in brief: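 Exposing the rad50EPP+ strain to each compound, growth was compared with vehicle-only cultures to give inhibition.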

[4] = NCI Yeast Anticancer Drug Screen. Data for the mgt1 strain (AID 153); conditions: S. cerevisiae mgt1 mutant growth inhibition, active compounds read high
Method in brief: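 Genetically defined yeast (mgt1) treated with compound; inhibition of growth expressed against vehicle-treated controls.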

[5] = NCI Yeast Anticancer Drug Screen. Data for the rad50 strain (AID 155);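 further: 0% = growth of vehicle-only cultures of the same strain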; conditions: S. cerevisiae rad50 strain growth inhibition, active compounds read high
Method in brief: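 Inhibition values express reduced yeast growth in compound-treated cultures relative to vehicle-treated controls.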

[6] = NCI Yeast Anticancer Drug Screen. Data for the mec2-1 strain (AID 157); conditions: S. cerevisiae mec2-1 strain, active compounds read high
Method in brief: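 Readout is yeast growth inhibition, normalised to vehicle-treated controls, in the mec2-1 strain exposed to compound.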

[7] = NCI Yeast Anticancer Drug Screen. Data for the rad14 strain (AID 159);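 further: 0% = growth of vehicle-treated control cultures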; conditions: S. cerevisiae rad14 strain growth inhibition, active compounds read high
Method in brief: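 A mutant yeast strain defective in DNA damage repair is treated with compound; inhibition of its growth is scored against untreated, vehicle-exposed cultures.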

[8] = NCI Yeast Anticancer Drug Screen. Data for the sgs1 mgt1 strain (AID 161);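 further: 0% = growth of cultures given vehicle only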; conditions: S. cerevisiae sgs1 mgt1 strain, active compounds read high
Method in brief: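 Percent growth inhibition was derived by comparing compound-exposed mutant yeast with vehicle-exposed cultures. The strain carries alterations in DNA damage repair.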

[9] = NCI Yeast Anticancer Drug Screen. Data for the CLN2oe strain (AID 163);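 further: 0% = growth of vehicle-only control cultures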; conditions: S. cerevisiae CLN2oe strain, active compounds read high
Method in brief: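 Values reflect how much compound exposure reduced yeast growth, referenced to vehicle-exposed cells. Assay organism is a strain with a defined genetic change affecting cell-cycle control.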

[10] = NCI Yeast Anticancer Drug Screen. Data for the cln2 rad14 strain (AID 165);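 further: 0% = growth equal to vehicle treated cultures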; conditions: S. cerevisiae cln2 rad14 strain, active compounds read high
Method in brief: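 Relative to vehicle controls, growth inhibition of compound-treated cln2 rad14 yeast was recorded.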

[11] = NCI Yeast Anticancer Drug Screen. Data for the bub3 strain (AID 167); conditions: S. cerevisiae bub3 mutant strain, active compounds read high
Method in brief: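 Steps: expose the mutant yeast strain to compound; grow alongside vehicle-treated cultures; measure growth; express inhibition against the vehicle cultures.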

[12] = NCI Yeast Anticancer Drug Screen. Data for the wt2 strain (AID 169);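 further: 0% = growth of vehicle-treated yeast cultures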; conditions: S. cerevisiae wt2 strain growth inhibition, active compounds read high
Method in brief: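 Values express reduction in yeast growth under compound treatment, referenced to vehicle-treated cells.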

[13] = NCI Yeast Anticancer Drug Screen. Data for the mlh1 strain (AID 171);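 further: 0% = growth of vehicle-treated control cultures of the same strain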; conditions: S. cerevisiae mlh1 strain growth inhibition, active compounds read high
Method in brief: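 Steps: expose the defined-mutant yeast strain to compound; expose a parallel culture to vehicle; measure growth; express compound effect as inhibition relative to the vehicle culture.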

[14] = NCI Yeast Anticancer Drug Screen. Data for the sgs1 strain (AID 173);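 further: 0% = growth of vehicle-only control cultures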; conditions: S. cerevisiae sgs1 mutant, active compounds read high
Method in brief: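 Treat defined-mutant yeast with compound; measure growth; calculate inhibition relative to vehicle-treated cells.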

[15] = NCI Yeast Anticancer Drug Screen. Data for the mlh1 rad18 strain (AID 175); conditions: S. cerevisiae mlh1 rad18 strain growth inhibition, active compounds read high
Method in brief: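 Test agents were incubated with a yeast strain of defined genotype (DNA damage repair defect). Inhibition of growth was derived by comparison with vehicle-exposed cultures.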

[16] = NCI Yeast Anticancer Drug Screen. Data for the rad18 strain (AID 177); conditions: S. cerevisiae rad18 mutant growth inhibition, active compounds read high
Method in brief: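 A genetically defined yeast mutant impaired in DNA damage repair was treated with test compounds, then its growth was measured against cultures receiving vehicle alone.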

[17] = at 5.0 µM (retest, dose inferred, filed as 0.5)
[18] = at 50.0 µM (retest, dose inferred, filed as 5.0)

Measured: growth inhibition

CC(C)c1ccc(NC(=S)NC(=O)c2ccccc2)cc1
inactive: [1]; at 1.2 µM -32% | [1]; at 3.7 µM -30% | [1]; at 11.0 µM -19% | [1]; at 33.0 µM 12% | [1]; at 100.0 µM 26% | [2]; at 1.2 µM -9% | [2]; at 3.7 µM -22% | [2]; at 11.0 µM 4% | [2]; at 33.0 µM 20% | [2]; at 100.0 µM 41% | [3]; at 1.2 µM -2% | [3]; at 3.7 µM 4% | [3]; at 11.0 µM 47% | [3]; at 33.0 µM 53% | [3]; at 100.0 µM 58% | [4]; at 1.2 µM -27% | [4]; at 3.7 µM -23% | [4]; at 11.0 µM 27% | [4]; at 33.0 µM 52% | [4]; at 100.0 µM 47% | [5]; at 1.2 µM -27% | [5]; at 3.7 µM -19% | [5]; [17] 10% | [5]; at 11.0 µM 1% | [5]; at 33.0 µM 31% | [5]; [18] 31% | [5]; at 50.0 µM 52% | [5]; at 100.0 µM 39% | [6]; at 1.2 µM -35% | [6]; at 3.7 µM -19% | [6]; [17] 0% | [6]; at 11.0 µM 4% | [6]; at 33.0 µM 23% | [6]; [18] 40% | [6]; at 50.0 µM 42% | [6]; at 100.0 µM 38% | [7]; at 1.2 µM -19% | [7]; at 3.7 µM 0% | [7]; at 11.0 µM -3% | [7]; at 33.0 µM 42% | [7]; at 100.0 µM 30% | [8]; [17] 2% | [8]; [18] 69% | [8]; at 50.0 µM 66.6% | [9]; at 1.2 µM -21% | [9]; at 3.7 µM -21% | [9]; at 11.0 µM -2% | [9]; at 33.0 µM 56% | [9]; at 100.0 µM 51% | [10]; [17] 17% | [10]; [18] 64% | [10]; at 50.0 µM 40.9% | [11]; at 1.2 µM 3% | [11]; at 3.7 µM 41% | [11]; [17] 42% | [12]; at 1.2 µM -25% | [12]; at 3.7 µM -26% | [12]; at 11.0 µM -6% | [12]; at 33.0 µM 46% | [12]; at 100.0 µM 37% | [13]; at 1.2 µM -11% | [13]; at 3.7 µM 2% | [13]; at 11.0 µM 29% | [13]; at 33.0 µM 60% | [13]; at 100.0 µM 56% | [14]; at 1.2 µM -23% | [14]; at 3.7 µM -16% | [14]; at 11.0 µM 15% | [14]; at 33.0 µM 50% | [14]; at 100.0 µM 55% | [15]; [17] 5% | [15]; [18] 59% | [15]; at 50.0 µM 34% | [16]; at 1.2 µM -28% | [16]; at 3.7 µM -28% | [16]; at 11.0 µM -17% | [16]; at 33.0 µM 3% | [16]; at 100.0 µM 26%
active: [11]; at 11.0 µM 78% | [11]; at 33.0 µM 86% | [11]; [18] 87% | [11]; at 50.0 µM 76% | [11]; at 100.0 µM 80%
